Our source for the z-score and composite z-score values is PubChem BioAssay.

Experiment [1] in a line: optical density shifts of acrAB sulA E. coli – strain DRC41, OD650, 48 h, E. coli filamentation inducer project, primary screen (AID 1152).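 Note: E. coli MC1000 strain DRC41 lacking acrAB efflux pump and sulA.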 Particulars: higher = more signal, called active from +8 up or from −8 down.
The nature of experiment [2]: probe aLefty1 binding on compound microarray – biochemical, small-molecule microarray, 635/667 nm fluorescence, primary screen (AID 1153).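 Note: score merges spot fluorescence with signal-to-noise ratio from the scanned slide images.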 Conditions: higher = more signal.
A short description of experiment [3]: plasmodial surface anion channel blockers, osmotic lysis – cell-based, P. falciparum Indochina, OD700, 1 h, primary screen (AID 1154). Conditions: P. falciparum Indochina infected RBC osmotic lysis, higher = more signal, called active from +8 up or from −8 down.
Experiment [4] in a line: plasmodial surface anion channel blockers, osmotic lysis – cell-based, P. falciparum Indochina, OD700, 2 h, primary screen (AID 1155).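 Note: lysis reports solute entry through the parasite surface anion channel PSAC.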 Particulars: P. falciparum Indochina infected erythrocytes, higher = more signal, called active from +8 up or from −8 down.
Experiment [5] in a line: changes in parasitized red cell lysis, either direction – P. falciparum Indochina, OD700, 3 h, PSAC antagonist project, primary screen (AID 1156). Conditions: P. falciparum-infected erythrocytes, osmotic lysis, higher = more signal, called active from +8 up or from −8 down.
Experiment [6] can be described thus: plasmodial surface anion channel blockers, osmotic lysis – cell-based, P. falciparum Indochina, OD700, 18 h, primary screen (AID 1157). Conditions: P. falciparum Indochina infected erythrocytes, osmotic lysis OD700, 18 h; higher = more signal, called active from +8 up or from −8 down.
Experiment [7] is described as follows: S6 kinase pathway phospho-S6 level changes – cell-based, A549, cytoblot, luminescence, serum-stimulated, primary screen (AID 1158).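 Note: serum-stimulated A549 lung adenocarcinoma cells; signal is phosphorylated S6 detected by cytoblot immunostaining with HRP secondary.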 Conditions: 5 h, higher = more signal.
In experiment [8] the target is NADPH oxidase 2 (Homo sapiens) (UniProt P04839). The experiment is described as follows: compounds shifting NOX2 Amplex Red fluorescence – cell-based, HEK293-NOX2, PMA-stimulated, NOX inhibitor project, primary screen (AID 1159). Note: test concentration not given here. Particulars: 45 min, higher = more signal, called active from +8 up or from −8 down.
Sequence of NADPH oxidase 2 (Homo sapiens) (P04839 whole entry, looked up): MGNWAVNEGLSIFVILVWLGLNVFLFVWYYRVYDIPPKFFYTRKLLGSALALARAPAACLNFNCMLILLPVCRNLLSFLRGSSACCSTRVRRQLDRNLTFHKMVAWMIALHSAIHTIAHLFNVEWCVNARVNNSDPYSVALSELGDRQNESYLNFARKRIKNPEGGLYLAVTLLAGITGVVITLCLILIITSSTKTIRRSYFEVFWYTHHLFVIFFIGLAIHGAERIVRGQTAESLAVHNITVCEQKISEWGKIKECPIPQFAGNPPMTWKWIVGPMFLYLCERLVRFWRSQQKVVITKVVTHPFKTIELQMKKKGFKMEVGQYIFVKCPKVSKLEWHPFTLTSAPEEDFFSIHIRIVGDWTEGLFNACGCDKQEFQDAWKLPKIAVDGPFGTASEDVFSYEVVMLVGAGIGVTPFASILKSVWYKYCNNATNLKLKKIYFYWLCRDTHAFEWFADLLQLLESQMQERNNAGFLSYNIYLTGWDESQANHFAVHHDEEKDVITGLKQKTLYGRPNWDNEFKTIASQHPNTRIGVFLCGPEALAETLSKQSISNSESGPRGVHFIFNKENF
The target in experiment [9] is NADPH oxidase 4 (Homo sapiens) (UniProt Q9NPH5). The experiment is described as follows: compounds shifting NOX4 Amplex Red fluorescence – cell-based, HEK293-NOX4, tetracycline-induced, NOX inhibitor project, primary screen (AID 1160). Particulars: HEK293-NOX4, Amplex Red H2O2 fluorescence, 45 min; higher = more signal, called active from +8 up or from −8 down.
Sequence of NADPH oxidase 4 (Homo sapiens) (Q9NPH5 whole entry, looked up): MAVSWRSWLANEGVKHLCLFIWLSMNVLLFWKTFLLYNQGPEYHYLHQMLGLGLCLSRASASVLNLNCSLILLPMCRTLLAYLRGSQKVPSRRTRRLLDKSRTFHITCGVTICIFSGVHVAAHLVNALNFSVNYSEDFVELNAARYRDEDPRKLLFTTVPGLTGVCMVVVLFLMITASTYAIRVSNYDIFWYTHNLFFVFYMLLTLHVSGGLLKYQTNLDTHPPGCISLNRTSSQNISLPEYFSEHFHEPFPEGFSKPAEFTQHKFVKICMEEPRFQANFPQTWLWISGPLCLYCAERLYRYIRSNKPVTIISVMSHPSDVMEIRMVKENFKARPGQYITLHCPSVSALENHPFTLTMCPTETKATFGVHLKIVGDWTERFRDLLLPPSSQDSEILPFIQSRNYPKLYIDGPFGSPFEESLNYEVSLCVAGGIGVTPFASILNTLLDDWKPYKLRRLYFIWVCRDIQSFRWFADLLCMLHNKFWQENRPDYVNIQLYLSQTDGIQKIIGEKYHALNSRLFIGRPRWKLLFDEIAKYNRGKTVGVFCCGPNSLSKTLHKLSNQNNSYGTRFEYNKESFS
Experiment [10] addresses NADPH oxidase 5 (Homo sapiens) (UniProt Q96PH1). The experiment is described as follows: compounds shifting NOX5 Amplex Red fluorescence – cell-based, HEK293-NOX5, NOX inhibitor project, primary screen (AID 1161). Particulars: HEK293-NOX5, ionomycin, 45 min, higher = more signal.
A short description of experiment [11]: compound effects on lung adenocarcinoma cell viability – A549, calcein-AM fluorescence, 48 h, basal, profiling panel (AID 1162). Note: test concentration not given here. Conditions: higher = more signal.
Experiment [12] in a line: compound effects on differentiated 3T3-L1 adipocyte viability – cell-based, 3T3-L1 adipocytes, calcein-AM fluorescence, 48 h, basal, profiling panel (AID 1163). Note: test concentration not given here. Conditions: 3T3-L1 adipocytes viability, higher = more signal.
A short description of experiment [13]: compound effects on hepatocellular carcinoma cell viability – HepG2, calcein-AM fluorescence, 48 h, basal, profiling panel (AID 1164). Note: test concentration not given here. Conditions: higher = more signal.
Experiment [14] is described as follows: compound effects on multiple myeloma cell viability – MM1S, calcein-AM fluorescence, 48 h, basal, profiling panel (AID 1165). Note: test concentration not given here. Conditions: higher = more signal.
Experiment [15] can be described thus: calcein-AM signal in unstimulated myeloma cells – cell-based, calcein-AM fluorescence, 48 h, PK04 Diversity Set, profiling panel (AID 1166).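 Note: cells grown under basal conditions without added stimulus; test concentration not given here.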 Particulars: RPMI8226 myeloma viability, higher = more signal.
A short description of experiment [16]: JC-1 mitochondrial signal, unstimulated HepG2 cells – cell-based, JC-1 fluorescence, 24 h, 100 nL compound, profiling panel (AID 1167). Note: test concentration not given here. Conditions: HepG2 mitochondrial potential, higher = more signal.
The nature of experiment [17]: JC-1 mitochondrial signal, unstimulated adipocytes – cell-based, JC-1 fluorescence, 3T3-L1 adipocytes, 24 h, 100 nL compound, profiling panel (AID 1168). Note: test concentration not given here. Conditions: JC-1 mitochondrial fluorescence, higher = more signal, called active from +8 up or from −8 down.
A short description of experiment [18]: JC-1 mitochondrial signal, unstimulated myeloma cells – cell-based, JC-1 fluorescence, RPMI8226, 24 h, 100 nL compound, profiling panel (AID 1169). Note: test concentration not given here. Conditions: JC-1 mitochondrial potential fluorescence, higher = more signal.
Experiment [19] in a line: JC-1 mitochondrial signal, unstimulated MM1S myeloma – cell-based, JC-1 fluorescence, 24 h, 100 nL compound, profiling panel (AID 1170). Note: test concentration not given here. Particulars: MM1S mitochondrial potential, higher = more signal.
Experiment [20] is described as follows: resazurin metabolic signal in A549 cells – cell-based, resazurin fluorescence, 24 h, PK04 Diversity Set, profiling panel (AID 1171). Note: test concentration not given here. Particulars: A549 viability, higher = more signal, called active from +8 up or from −8 down. In general terms: Resazurin is reduced to fluorescent resorufin, in cell work by metabolically active cells.

Active and inactive are the calls of the source.

Sequence of NADPH oxidase 5 (Homo sapiens) (Q96PH1 whole entry, looked up): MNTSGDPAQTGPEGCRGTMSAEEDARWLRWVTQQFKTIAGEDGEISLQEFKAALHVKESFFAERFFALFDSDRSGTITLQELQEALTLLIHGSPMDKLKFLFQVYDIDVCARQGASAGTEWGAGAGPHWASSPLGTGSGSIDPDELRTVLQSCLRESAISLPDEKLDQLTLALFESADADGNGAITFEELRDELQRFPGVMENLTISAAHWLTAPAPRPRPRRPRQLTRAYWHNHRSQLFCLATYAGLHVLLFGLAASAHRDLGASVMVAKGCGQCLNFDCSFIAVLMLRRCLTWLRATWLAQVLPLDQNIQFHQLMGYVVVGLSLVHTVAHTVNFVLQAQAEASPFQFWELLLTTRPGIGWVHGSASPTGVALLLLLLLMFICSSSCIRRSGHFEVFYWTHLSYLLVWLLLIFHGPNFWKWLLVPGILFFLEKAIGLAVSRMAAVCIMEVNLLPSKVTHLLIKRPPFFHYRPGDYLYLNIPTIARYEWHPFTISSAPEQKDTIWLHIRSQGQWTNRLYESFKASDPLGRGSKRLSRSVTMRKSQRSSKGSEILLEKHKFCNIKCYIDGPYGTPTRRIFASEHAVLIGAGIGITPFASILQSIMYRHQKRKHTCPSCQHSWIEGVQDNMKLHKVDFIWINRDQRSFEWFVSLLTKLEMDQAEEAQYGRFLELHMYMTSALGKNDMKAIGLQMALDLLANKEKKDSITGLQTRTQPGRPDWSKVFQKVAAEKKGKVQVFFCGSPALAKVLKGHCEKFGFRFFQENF

As to `COCC(=C=CC[C@@H](O)c1cccc(OCCO)c1)C[C@@H](O)c1ccccn1`, the z-score in [1] is 0.335 (inactive); in experiment [3], 12 (active); in experiment [4], 1.42 (inactive); in experiment [5], 0.97 (inactive); in [6], 0.675 (inactive); in experiment [7], -0.613. Further, the z-score in [8] is 1.96 (inactive); in experiment [9], 0.744 (inactive); in experiment [10], 0.254; in experiment [11], 0.492; in [12] it was -0.0288; in experiment [13] it was -0.112. Besides, the z-score in [14] was 0.265; in experiment [15], -0.51; in experiment [16], 0.00274; in [17], 0.613 (inactive); in experiment [18], 0.00702; in [19], -0.0149. Moreover, in experiment [20], the z-score was 0.391 (inactive). The same molecule registered a composite z-score in experiment [2] of 0.0903.
Turning to `C[N+](C)(C)CCCCCCNC(=O)[C@@H]1C[C@@H]2C(=O)N[C@@H](Cc3ccccc3)C(=O)N2[C@@H]1c1cccc(OCCO)c1`, the z-score in experiment [1] is 1.49 (inactive); in experiment [3], 10.1 (active); in [4], 1.34 (inactive); in experiment [5] it was 1.42 (inactive); in experiment [6], 0.349 (inactive); in experiment [7], 0.0757. The z-score is 1.39 (inactive) in experiment [8]; 1.66 (inactive) in [9]; 1.05 in experiment [10]; 0.741 in experiment [11]; 0.0098 in experiment [12]; 0.417 in experiment [13]. The z-score was 0.653 in [14]; 0.925 in [15]; -0.432 in experiment [16]; 0.543 (inactive) in [17]; -0.267 in experiment [18]; -0.544 in experiment [19]. In addition, the z-score in experiment [20] is 0.898 (inactive). The same molecule showed a composite z-score in experiment [2] of 0.0588.
In the case of `CCCCCCc1nc(-c2cc(C)c(OC)c(C)c2)cc2c1[Si](C(C)C)(C(C)C)OC2`, the z-score in [1] was 0.488 (inactive); in experiment [3], 0.827 (inactive); in experiment [4] it was -0.0892 (inactive); in experiment [5], 0.193 (inactive); in [6], -0.351 (inactive); in experiment [7], 0.296. Further, the z-score in experiment [8] was -5.61 (inactive); in experiment [9] it was -1.72 (inactive); in experiment [10], -3.75; in experiment [11], -0.194; in [12], 1.29; in experiment [13] it was 0.117. In addition, the z-score is -1.12 in experiment [14]; -1.11 in experiment [15]; -0.48 in experiment [16]; -0.385 (inactive) in experiment [17]; -0.547 in experiment [18]; -0.288 in experiment [19]. In addition, the z-score in experiment [20] was 1.1 (inactive). In experiment [2], this molecule returned a composite z-score of 0.147.
`COC(=O)[C@@]1(Cc2ccc(F)cc2)[C@H]2c3cc(C(=O)N(C)C)n(Cc4ccccc4)c3C[C@H]2CN1C(=O)c1ccccc1`: the z-score in experiment [1] is -1.39 (inactive); in experiment [3], 2.6 (inactive); in experiment [4], 0.672 (inactive); in experiment [5] it was 0.657 (inactive); in [6] it was 1.23 (inactive); in experiment [7] it was -0.231. The z-score in experiment [8] was 1.01 (inactive); in experiment [9], 0.734 (inactive); in experiment [10], 1.89; in [11], -0.799; in experiment [12] it was -0.184; in experiment [13] it was -0.344. In addition, the z-score in experiment [14] was -0.812; in [15], -0.997; in [16], 0.746; in experiment [17], -0.85 (inactive); in experiment [18] it was -0.28; in [19] it was -0.529. Also, the z-score in [20] is -0.631 (inactive). Also, the composite z-score in experiment [2] came to 0.342.
Take `C=CCOC(=O)[C@H]1[C@@H]2C(=O)O[C@@H](c3ccccc3)[C@@H](c3ccccc3)N2[C@@H](c2ccc(OCCOC(=O)[C@@H]3C[C@@H]4C(=O)N[C@@H](CC(C)C)C(=O)N4[C@@H]3c3ccc(O)cc3)cc2)[C@]12C(=O)Nc1ccccc12`: the z-score was 0.204 (inactive) in experiment [1]; 3.03 (inactive) in [3]; 1.3 (inactive) in experiment [4]; 4.45 (inactive) in experiment [5]; 1.04 (inactive) in experiment [6]; -0.197 in [7]. Besides, the z-score is 1.63 (inactive) in [8]; 1.18 (inactive) in [9]; 1.49 in experiment [10]; -1.02 in experiment [11]; 0.385 in experiment [12]; -0.529 in experiment [13]. Also, the z-score in experiment [14] was -0.206; in experiment [15], 0.162; in [16] it was -1.89; in experiment [17], 0.0514 (inactive); in [18], -0.89; in experiment [19], -0.836. Besides, the z-score in experiment [20] is 0.414 (inactive). Moreover, the composite z-score in [2] was 0.439.
Turning to `C=CCN1C(=O)[C@]2(O[C@H](CCn3cc([C@H](O)c4ccccc4)nn3)[C@@H]([Si](C)(C)c3ccc(OC)cc3)[C@@H]2C)c2ccccc21`, the z-score in experiment [1] is -0.554 (inactive); in experiment [3] it was 4.6 (inactive); in experiment [4] it was 1.02 (inactive); in [5], 0.914 (inactive); in [6], 0.843 (inactive); in [7], 0.256. Moreover, the z-score in experiment [8] was 0.952 (inactive); in [9] it was 0.055 (inactive); in [10], -0.251; in [11], -0.366; in experiment [12] it was 0.76; in experiment [13], -1.85. Also, the z-score in [14] was -2.65; in experiment [15] it was -4.3; in experiment [16] it was -0.97; in experiment [17], 0.203 (inactive); in experiment [18] it was -0.953; in experiment [19] it was -2.26. For the same molecule, the z-score in experiment [20] was -1.75 (inactive). In experiment [2], this molecule had a composite z-score of -0.0099.
With `C=CCOC(=O)[C@H]1[C@@H]2C(=O)O[C@@H](c3ccccc3)[C@@H](c3ccccc3)N2[C@@H](c2ccc(OCCOC(=O)[C@H]3C[C@H]4C(=O)N[C@@H](CCCCNC(C)=O)C(=O)N4[C@H]3c3ccc(O)cc3)cc2)[C@]12C(=O)Nc1ccc(I)cc12`, the z-score in [1] is -1.8 (inactive); in experiment [3] it was -0.858 (inactive); in experiment [4] it was 0.461 (inactive); in experiment [5], 0.675 (inactive); in experiment [6], -0.214 (inactive); in experiment [7], -0.635. Moreover, the z-score is 1.36 (inactive) in [8]; 0.823 (inactive) in experiment [9]; 0.935 in [10]; -0.143 in [11]; -0.0346 in experiment [12]; -0.251 in experiment [13]. For the same molecule, the z-score is -2.94 in experiment [14]; -2.69 in [15]; 1.46 in experiment [16]; 0.585 (inactive) in experiment [17]; -0.538 in experiment [18]; -1.44 in experiment [19]. Moreover, in experiment [20], the z-score was 0.974 (inactive). In [2], this molecule yielded a composite z-score of 0.204.
For the molecule `C=C(C)[C@@H]1CC=C(C(O)C2C=CC3C(=O)N(C)C(=O)C3N2Nc2ccccc2)CC1` (stereo not given in full), the z-score was -1.54 (inactive) in experiment [1]; 1.89 (inactive) in experiment [3]; 0.344 (inactive) in experiment [4]; 0.683 (inactive) in experiment [5]; 1.59 (inactive) in experiment [6]; -0.549 in [7]. For the same molecule, the z-score in experiment [8] is -1.1 (inactive); in experiment [9], -2.76 (inactive); in experiment [10], -2.23; in experiment [11], -0.889; in [12], -1.16; in [13], -0.651. Moreover, the z-score is -1.36 in [14]; 0.0835 in experiment [15]; -0.9 in experiment [16]; 4.5 (inactive) in experiment [17]; -0.334 in [18]; -0.0333 in experiment [19]. In addition, the z-score in [20] is 0.392 (inactive). Moreover, the composite z-score in experiment [2] is 0.42.
